Consider 98 compounds from PubChem BioAssay AID1626 (SRMLSC, 2009).

Among all 220,000 compounds or so, about 2,000 (0.91%) were called active. Not shown: some 2% with an inconclusive outcome. Cut-off read from the data, not from the text of the source: inconclusive = inhibition above about 80% without an active follow-up result; inactive = below that; test concentration not stated here. The list is a sample of the results. Measured potencies and affinities stand elsewhere.

The test in a line: M. tuberculosis H37Rv growth inhibitors, H37Rv strain (AID 1626).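 Note: bacteria incubated seven days before Alamar blue readout; 0% = bacteria only wells and 100% = bacteria with antibiotic wells.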 Conditions: stronger effect = higher value, concentration not given here.
For orientation: inhibition means the relative decrease from the control value, in per cent. As for `CCOc1ncccc1C(=O)OCC(=O)c1ccccc1`, the inhibition was -3.62% (inactive).

As for `COc1ccc(CNC(=O)COC(=O)C2=COCCO2)cc1`, the inhibition is 46.3% (inactive).

Turning to `CCN(CC(=O)Nc1ccc(NC(C)=O)cc1)CC(=O)Nc1ccccc1C(=O)c1ccccc1`, the inhibition is 2.54% (inactive).

Consider `CC(=O)c1ccn(S(=O)(=O)c2ccccc2)c1`, for which the inhibition is 4.75% (inactive).

As to `CC1(C)Cc2c(cnn2-c2ccccc2)-c2c1c1ccccc1n2CC(O)CCl` (stereo not drawn), the inhibition was 2.97% (inactive).

Turning to `CC1(C)Cc2c(cnn2-c2ccccc2)-c2c1c1ccccc1n2CC(O)CBr` (stereo not drawn), the inhibition is 8.54% (inactive).

Regarding `O=C(Nc1ccc(Cl)cn1)c1ccc(-c2ccc(Cl)c(Cl)c2)o1`, the inhibition was 9.55% (inactive).

Consider `COc1cc2nc(-c3ccccc3)nc(N3CCCC3)c2cc1OC`, for which the inhibition is 7.03% (inactive).

`COc1cc2nc(Cl)nc(N3CCCCC3)c2cc1OC`: the inhibition is 1.6% (inactive).

With `O=c1c2ccccc2nc(SCc2ccncc2)n1CC1CCCO1` (stereo not drawn), the inhibition was 4.12% (inactive).

Regarding `CSc1ccccc1NC(=O)Nc1ccc(F)c(Cl)c1`, the inhibition was 1.15% (inactive).

On to `O=C(Nc1ccc(F)cc1F)Nc1ccc(F)cc1F`, for which the inhibition is -3.43% (inactive).

For `O=C(Nc1ccccc1)Nc1csc2ccccc12`, the inhibition is 14.7% (inactive).

For the compound `O=C(Nc1ccc(F)cc1)Nc1csc2ccccc12`, the inhibition was 57.9% (inactive).

`CCc1ccc(C2C3=C(CC(C)(C)CC3=O)OC3=C2C(=O)CC(C)(C)C3)cc1`: the inhibition is -1.37% (inactive).

In the case of `O=c1[nH]c(/C=C\c2cccnc2)c([N+](=O)[O-])c(=O)[nH]1`, the inhibition is -10.6% (inactive).

Turning to `C/C=C/C(=O)OCC(=O)Nc1nc2ccc(C)cc2s1`, the inhibition is -7.77% (inactive).

In the case of `COc1cccc(C(=O)NNC(=O)C2CC(C)=C(C)CC2C(=O)O)c1` (stereo not drawn), the inhibition is -6.84% (inactive).

On to `O=C(NC1CCSC1=O)c1ccc(Oc2ccc(F)cc2)nc1` (stereo not drawn), for which the inhibition was 0.17% (inactive).

Consider `CCCn1nc2cc(C(=O)NCC34CC5CC(CC(C5)C3)C4)ccc2c1OCC`, for which the inhibition is 5.26% (inactive).

Regarding `COc1ccc(Br)cc1CNC(=O)C1CCN(S(=O)(=O)N2CCCC2)CC1`, the inhibition was -4.95% (inactive).

`COc1ccccc1N=Nc1[nH]c2ccc(C)cc2c1O`: the inhibition was 9.9% (inactive).

Regarding `CCS(=O)(=O)c1ccc(N=Nc2ccc(O)c3ncccc23)c(OC)c1`, the inhibition was -3.16% (inactive).

`Cc1ccccc1NCc1ccc(O)c2ncccc12`: the inhibition was 5.07% (inactive).

On to `Cc1cccnc1NCc1ccc(O)c2ncccc12`, for which the inhibition is -8.13% (inactive).

For the compound `CCS(=O)(=O)c1ccc(OC)c(N=Nc2ccc(O)c3ncccc23)c1`, the inhibition is 4.79% (inactive).

Turning to `Cc1ccc(S(=O)(=O)Nc2ccc(O)c3ncccc23)cc1`, the inhibition was -2.86% (inactive).

Regarding `Cc1ccc(NCc2ccc(O)c3ncccc23)cc1C`, the inhibition is 9.65% (inactive).

Take `Oc1ccc(N=Nc2ccc3c(c2)OCCO3)c2ncccc12`: the inhibition was 41% (inactive).

As to `Cc1ccc(-c2nc(C=Nc3cccc(C)c3)c(O)o2)cc1`, the inhibition was 1.48% (inactive).

Consider `CCn1c(SCC(=O)Nc2cc(C)on2)nnc1-c1c[nH]c2ccccc12`, for which the inhibition was -1% (inactive).

With `CSc1ccccc1NC(=O)COC(=O)c1ccccc1Cc1ccccc1`, the inhibition is 7.08% (inactive).

`N#CC1=C2N=C(N)c3ccccc3N2C2=C(C(=O)CCC2)C1c1ccc(Cl)cc1` (stereo not drawn): the inhibition is -9.07% (inactive).

With `Cc1ccc(C(=O)Nc2ccc(N3CCN(S(C)(=O)=O)CC3)cc2)cc1C`, the inhibition was -8.49% (inactive).

On to `C=CCOc1ccc(/C=C2\C(=N)N3N=C(S(=O)(=O)CC)SC3=NC2=O)cc1OC`, for which the inhibition is -2.08% (inactive).

With `O=C(c1ccco1)N1CCN(CCCCN2C(=O)c3ccccc3C2=O)CC1`, the inhibition is -5.13% (inactive).

For the compound `CC1CN(C(=O)c2cc(F)c(F)cc2Cl)CC(C)O1` (stereo not drawn), the inhibition is -4.24% (inactive).

Consider `Clc1ccccc1CN1CCN(CCCc2ccccc2)CC1`, for which the inhibition was 6.37% (inactive).

Turning to `Fc1ccc(C(OCCN2CCCC2)c2ccc(Br)cc2)cc1` (stereo not drawn), the inhibition was 11.1% (inactive).

With `c1ccc(C(OCCN2CCNCC2)c2ccccc2)cc1`, the inhibition was -7.41% (inactive).

Consider `Fc1ccc(C(OCCN2CCCC2)c2ccc(F)cc2)cc1`, for which the inhibition was 3.27% (inactive).

For the compound `COc1ccc(C(C)=O)cc1COC(=O)C(CO)NS(=O)(=O)c1ccc(Br)cc1` (stereo not drawn), the inhibition was 7.85% (inactive).

On to `Cc1ccc(C(=O)N2CCN(c3cc4c(cc3[N+](=O)[O-])n(C)c(=O)n4C)CC2)cc1`, for which the inhibition is -9.29% (inactive).

As for `CC(C)Sc1nc2c(c(=O)[nH]c(=O)n2C)n1Cc1ccc(Cl)cc1`, the inhibition was 11.2% (inactive).

As to `O=c1c2ccccc2c(-c2ccccc2)nn1-c1ccccc1`, the inhibition was 8.6% (inactive).

As for `CC(C)NC(=O)C(=O)NC1CCCCCC1`, the inhibition was -2.43% (inactive).

Take `O=[N+]([O-])c1ccc(N/N=C/c2cn(-c3ccccc3)nc2-c2ccccc2)cc1`: the inhibition was 30.5% (inactive).

For the compound `COc1ccc(/C=N/NC(=O)c2c([N+](=O)[O-])c(C)nn2C)cc1`, the inhibition was 1.88% (inactive).

As to `CS(=O)(=O)c1ccc2nc(NC(=O)c3ccc(NS(=O)(=O)c4cccc([N+](=O)[O-])c4)cc3)sc2c1`, the inhibition was 34.8% (inactive).

In the case of `CC(=NCC1CCCO1)c1c(O)n(-c2ccccc2C)c(=O)[nH]c1=O` (stereo not drawn), the inhibition was -6.91% (inactive).

Turning to `N=c1c(C(=O)NCc2ccco2)cc2c(=O)n3ccccc3nc2n1CCc1ccccc1`, the inhibition was -6.57% (inactive).

On to `CCCn1c(=N)c(C(=O)NCC2CCCO2)cc2c(=O)n3cccc(C)c3nc21` (stereo not drawn), for which the inhibition is -1.86% (inactive).

Consider `CCNC(=O)c1cc2c(=O)n3cccc(C)c3nc2n(CCc2ccccc2)c1=N`, for which the inhibition was -3.98% (inactive).

As for `CCOCCCn1c(=N)c(C(=O)NCc2ccc3c(c2)OCO3)cc2c(=O)n3cccc(C)c3nc21`, the inhibition was 26.6% (inactive).

For the compound `COc1ccc(N2CCN(C(=O)CCCCCn3c(=O)[nH]c4ccsc4c3=O)CC2)cc1`, the inhibition was 0.96% (inactive).

As for `CS(=O)(=O)N1Cc2ccccc2CC1C(=O)Nc1ccccc1C(N)=O` (stereo not drawn), the inhibition is 0.87% (inactive).

On to `CCc1ccc(N2Cc3ccccc3C2)cc1`, for which the inhibition is 14.3% (inactive).

Regarding `CN(C)CCNC(=O)/C=N/O`, the inhibition is -1.95% (inactive).

As to `O=C(NC1CCCCCC1)c1ccccc1-c1ccccc1`, the inhibition is 36% (inactive).

With `O=C(NC1CCCCC1)c1ccccc1-c1ccccc1`, the inhibition was 0.73% (inactive).

Regarding `COc1cc(/C=N/NC(=O)CCc2n[nH]c(=O)[nH]c2=O)cc(OC)c1OC`, the inhibition is -3.85% (inactive).

As for `CCCCN1C(=O)CC(Sc2ncccc2C(=O)O)C1=O` (stereo not drawn), the inhibition is 3.02% (inactive).

With `Cc1cc(N2C(=O)C3CCCN3C2c2cccc(Cl)c2)no1` (stereo not drawn), the inhibition was -8.92% (inactive).

In the case of `Cc1ccc(NC(=O)COc2ccccc2[N+](=O)[O-])nc1`, the inhibition was 0.84% (inactive).

Take `CN(C(=O)COc1ccccc1)c1nc(-c2ccc(F)cc2)cs1`: the inhibition is -0.64% (inactive).

For the compound `Cc1ccc(C(=O)N(CC#N)CC#N)cc1C`, the inhibition is 0.74% (inactive).

On to `N#CCCN(C(=O)CCl)c1cccc(Cl)c1`, for which the inhibition is 32.5% (inactive).

Turning to `Cc1cccc(-c2noc(CCCOc3ccc(Cl)cc3Cl)n2)c1`, the inhibition is -7.47% (inactive).

As to `Clc1ccc(C2=Nc3cc(Cl)ccc3OC2)cc1`, the inhibition was -4.24% (inactive).

As for `Cc1ccc2c(c1)N=C(c1ccc(F)cc1)CO2`, the inhibition is -1.59% (inactive).

For `COCC(COCCCNC(=O)Nc1ccc(Br)cc1)OC` (stereo not drawn), the inhibition was 2.27% (inactive).

For the compound `CCOC(=O)c1sc(C)c2c1NC1(CCCCC1)NC2=O`, the inhibition is 2.89% (inactive).

On to `O=C(NCc1cccnc1)c1ccccc1CCc1ccccc1`, for which the inhibition was 5.46% (inactive).

In the case of `NC(=O)CSc1nnc(-c2ccc([N+](=O)[O-])cc2)o1`, the inhibition was -3.14% (inactive).

Turning to `C=CCSc1nnc(-c2cccnc2)o1`, the inhibition is -5.82% (inactive).

Consider `N#CCSc1nnc(-c2sc3ccccc3c2Cl)o1`, for which the inhibition was 11.6% (inactive).

For `Cc1ccc(CSc2nnc(-c3ccc(NS(=O)(=O)c4ccccc4)cc3)o2)cc1`, the inhibition is 11.7% (inactive).

On to `CCOC(=O)CSc1ncc(-c2ccc([N+](=O)[O-])cc2)[nH]1`, for which the inhibition is 47.4% (inactive).

For `COC(=O)CSc1nnc(-c2ccncc2)o1`, the inhibition was -2.74% (inactive).

On to `Cc1ccc(S(=O)(=O)Nc2ccc(-c3nnc(SCc4ccccc4Cl)o3)cc2)cc1`, for which the inhibition is 0.5% (inactive).

As for `CSc1nnc(-c2ccc([N+](=O)[O-])cc2)o1`, the inhibition was 34% (inactive).

Turning to `COC(=O)c1cc(NS(=O)(=O)c2ccc(C)c3ccccc23)ccc1N1CCOCC1`, the inhibition is -0.65% (inactive).

As to `O=C1CC(N2CCC(O)CC2)C(=O)N1c1ccc(Br)cc1` (stereo not drawn), the inhibition was -5.77% (inactive).

Consider `O=C(CC1(O)C(=O)N(CCc2ccccc2)c2ccccc21)c1ccccn1` (stereo not drawn), for which the inhibition was -2.54% (inactive).

Turning to `CC(=O)c1c(C)[nH]c(C(=O)OCC(=O)N2c3ccccc3NC(=O)C2(C)C)c1C`, the inhibition was 1.01% (inactive).

Consider `COC(=O)CSc1nnc(-c2ccc(S(=O)(=O)NCc3cccs3)cc2)o1`, for which the inhibition was 62.9% (inactive).

With `CCS(=O)(=O)Nc1ccc(-c2nnc(SCC(=O)OC)o2)cc1`, the inhibition is 6.98% (inactive).

`COC(=O)COc1ccccc1/C=C1/NC(=O)NC1=O`: the inhibition is -6.93% (inactive).

As for `COC(=O)COc1cc(Cl)c(C=O)cc1OC`, the inhibition was 4.35% (inactive).

Regarding `COc1ccc2c(c1)c1c3n2CCN(C)C3=NCC1`, the inhibition is -9.72% (inactive).

For `Cc1ccc2c(c1)c1c(n2C)C(=O)CCC1`, the inhibition is -12.1% (inactive).

Turning to `OC1CN=C2CCCc3c2n(c2ccc(Cl)cc32)C1` (stereo not drawn), the inhibition is -8.27% (inactive).

With `CCN1CCn2c3c(c4cc(C)ccc42)CCCC31` (stereo not drawn), the inhibition is 3.23% (inactive).

As for `Cc1ccc(C(=O)Nc2cc(C)c(OCC(=O)N3CCOCC3)c(C)c2)cc1`, the inhibition was 0.81% (inactive).

With `COc1ccc(C2C(C#N)=C(N)Oc3cc(C)n(Cc4ccco4)c(=O)c32)cc1` (stereo not drawn), the inhibition is 3.54% (inactive).

As for `CC1(C)Cc2nc3sc4c(SCC(=O)O)ncnc4c3cc2CO1`, the inhibition was -5.61% (inactive).

`CCSc1ncnc2c1sc1nc3c(cc12)COC(C)(C)C3`: the inhibition was 12.9% (inactive).

For `O=C(NCCCn1ccnc1)C(=O)NCC1OCCCN1S(=O)(=O)c1ccc(Cl)cc1` (stereo not drawn), the inhibition was 1.46% (inactive).
